The text below walks through data of PubChem BioAssay (EPA / NIEHS).

For orientation: AC50 means the midpoint of the concentration-response curve, whichever way the signal moves.

The structures appear in SMILES notation. Where “and” joins values, the source holds several entries; their conditions need not be identical. Equal values may be shown once. Results filed as inconclusive are left out. A structure can be active in one record and inactive in another. Calls of active or inactive are those of the source. Rule for the calls: active = hit-call score of the fitted dose curve at least 0.9, where 1 is the maximum; inconclusive = response in the unintended direction; inactive = score below 0.9.

Chain of Retinoic acid receptor RXR-alpha (Homo sapiens) (P19793 whole entry, looked up, the tested form may be a part): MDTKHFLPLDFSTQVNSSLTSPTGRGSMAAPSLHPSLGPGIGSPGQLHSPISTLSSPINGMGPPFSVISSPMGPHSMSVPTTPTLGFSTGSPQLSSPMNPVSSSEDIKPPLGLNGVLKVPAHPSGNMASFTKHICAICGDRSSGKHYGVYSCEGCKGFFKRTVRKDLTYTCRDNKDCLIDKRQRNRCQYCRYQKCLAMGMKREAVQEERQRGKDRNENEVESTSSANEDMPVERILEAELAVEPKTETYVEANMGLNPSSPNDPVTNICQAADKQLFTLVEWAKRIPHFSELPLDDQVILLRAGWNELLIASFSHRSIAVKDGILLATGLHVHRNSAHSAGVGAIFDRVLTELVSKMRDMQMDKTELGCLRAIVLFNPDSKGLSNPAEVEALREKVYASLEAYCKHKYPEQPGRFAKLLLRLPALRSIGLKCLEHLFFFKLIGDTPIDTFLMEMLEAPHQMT

The assay has as its target Retinoic acid receptor RXR-alpha (Homo sapiens) (UniProt P19793). Nature of the assay: OT_NURR1_NURR1RXRa_1440: Odyssey Thera (OT) 24-hour HEK293T Protein Complementation Assay for Nurr1/retinoid X receptor (RXR) (AID 2283386). The protocol: OT_NURR1_NURR1RXRa_1440 is a cell-based assay that uses HEK293T, a human kidney cell line, with measurements taken at 24 hours after chemical dosing in a 384-well plate.OT_NURR1_NURR1RXRa_1440 is one of one assay component(s) measured or calculated from the OT_NURR1_NURR1RXRa_1440 assay. It is designed to make measurements of protein fragment complementation, a form of binding reporter, as detected with fluorescence intensity signals by Protein-fragment Complementation technology.Data from the assay component OT_NURR1_NURR1RXRa_1440 was analyzed into 1 assay endpoint. This assay endpoint, OT_NURR1_NURR1RXRa_1440, was analyzed in the positive analysis fitting direction relative to DMSO as the negative control and baseline of activity. Using a type of binding reporter, measures of receptor for gain-of-signal activity can be used to understand the binding at the pathway-level as they relate to the gene RXRA. Furthermore, this assay endpoint can be referred to as a primary readout, because the performed assay has only produced 1 assay endpoint. To generalize the intended target to other relatable targets, this assay endpoint is annotated to the nuclear receptor intended target family, where the subfamily is non-steroidal.
Protein-fragment complementation assay, or PCA, is a method for the identification and quantification of protein-protein interactions. In the PCA, the proteins of interest ("bait" and "prey") are each covalently linked to fragments of a third protein (e.g. DHFR, which acts as a "reporter"). Interaction between the bait and the prey proteins brings the fragments of the reporter protein in close proximity to allow them to form a functional reporter protein whose activity can be measured.
Regarding `COc1c(Cl)ccc(Cl)c1C(=O)O`, the outcome was inactive.

Regarding `CCOC(=O)NCCOc1ccc(Oc2ccccc2)cc1`, the AC50 is 50 µM (active) and the outcome was inactive.

As for `CC(=O)S[C@@H]1CC2=CC(=O)CC[C@]2(C)[C@H]2CC[C@@]3(C)[C@@H](CC[C@@]34CCC(=O)O4)[C@H]12`, the outcome was inactive.

As to `CCOC(=O)c1ccc(O)cc1`, the molecule was called inactive.

For the molecule `COC(=O)c1ccc(I)cc1S(=O)(=O)NC(=O)Nc1nc(C)nc(OC)n1`, the molecule was classed as inactive.

As for `S=C([S-])NCCNC(=S)[S-].[Mn+2]`, the molecule was classed as inactive and the AC50 is 69.5 µM (active).

With `Oc1ccc(C(c2ccc(O)cc2)C(Cl)(Cl)Cl)cc1`, the molecule was called inactive.

As for `CCNc1nc(N)nc(Cl)n1`, the call was inactive.

Take `S=C(S)NCCNC(=S)S.[Mn+2].[S-]C([S-])=NCCN=C([S-])[S-].[Zn+2]`: the call was inactive and the half-maximal activity concentration (AC50) is 40.2 µM (active) [middle of 4 runs].

With `CC(=O)[C@H]1CC[C@H]2[C@@H]3CCC4=CC(=O)CC[C@]4(C)[C@H]3CC[C@]12C`, the molecule was called inactive.

Regarding `CCCCC(CC)CN1C(=O)C2C3C=CC(C3)C2C1=O` (stereo not given), the call was inactive.

With `CCOC(=O)C(C)Oc1ccc(Oc2cnc3cc(Cl)ccc3n2)cc1` (stereo not given), the molecule was classed as inactive.

Regarding `CCCN(CCC)c1c([N+](=O)[O-])cc(C(F)(F)F)c(N)c1[N+](=O)[O-]`, the AC50 is 35.9 µM (active) and 34.9 µM (active).

With `COC(=O)CSc1cc(N=c2sc(=O)n3n2CCCC3)c(F)cc1Cl`, the outcome was inactive.

In the case of `O=C(c1ccc(O)cc1O)c1ccc(O)cc1O`, the result was inactive.

As for `CCN(CC)C(=O)c1cccc(C)c1`, the outcome was inactive.

`Cc1nn(C)c(Oc2ccccc2)c1C=NOCc1ccc(C(=O)OC(C)(C)C)cc1`: the outcome was inactive and the AC50 is 15.7 µM (active).

As to `C#CCOC(=O)[C@@H](C)Oc1ccc(Oc2ncc(Cl)cc2F)cc1`, the molecule was classed as inactive.

As for `CCCCOC(=O)[C@@H](C)Oc1ccc(Oc2ccc(C(F)(F)F)cn2)cc1`, the outcome was inactive.

On to `C#C[C@]1(O)CC[C@H]2[C@@H]3CCC4=CC(=O)CC[C@@H]4[C@H]3CC[C@@]21CC`, for which the molecule was classed as inactive.

In the case of `CC1(C)C(C=C(Cl)Cl)C1C(=O)OCc1cccc(Oc2ccccc2)c1` (stereo not given), the molecule was called inactive.

Regarding `N#CSCSc1nc2ccccc2s1`, the AC50 is 11.6 µM (active).

For `CCCCCOC(=O)COc1cc(N2C(=O)C3=C(CCCC3)C2=O)c(F)cc1Cl`, the call was inactive.

With `CCCCOCCOCCOCc1cc2c(cc1CCC)OCO2`, the molecule was called inactive.

Consider `O=C(O)C1(C(=O)Nc2ccc(Cl)cc2Cl)CC1`, for which the AC50 is 50 µM (active).

For the molecule `O=C(Nc1ccc([N+](=O)[O-])cc1Cl)c1cc(Cl)ccc1O`, the AC50 is 1.45 µM (active) and the call was inactive.

In the case of `c1ccc(Nc2ccccc2)cc1`, the outcome was inactive.

For the molecule `CCC(C)OC(=O)N1CCCCC1CCO` (stereo not given), the molecule was called inactive.

As to `COC(=O)c1ccccc1C(=O)O`, the result was inactive.

As for `CCCCC(CC)COC(=O)c1ccccc1C(=O)O` (stereo not given), the outcome was inactive.

On to `CCCOC(=O)c1ccc(C(=O)OCCC)nc1`, for which the molecule was classed as inactive.

Turning to `COCCO`, the result was inactive.

As for `CCOC(=O)C(C)Oc1ccc(Oc2nc3ccc(Cl)cc3o2)cc1` (stereo not given), the outcome was inactive.

In the case of `CCN(Cc1c(F)cccc1Cl)c1c([N+](=O)[O-])cc(C(F)(F)F)cc1[N+](=O)[O-]`, the molecule was classed as inactive.

As to `C[C@]12CC[C@@H]3c4ccc(O)cc4C[C@@H](CCCCCCCCCS(=O)CCCC(F)(F)C(F)(F)F)[C@H]3[C@@H]1CC[C@@H]2O` (stereo not given in full), the molecule was classed as inactive.
